Compound activity from PubChem.
LASV entry inh – inhibitors of Lassa virus binding or cell entry; Lassa virus pseudotype entry inhibition, cell reporter; Potency, µM (highest dose often 37.9 µM), for the others: top-dose activity change, negative = inhibition, hits mostly inhibitors; 300,000 compounds, 1.2% hits; calls by dose curve; tested in HEK293 cells; note: potency is the fitted concentration of half-maximal effect; % is set by controls: 0 for no effect and ±100 for the full control effect; nearly all actives have a fitted effect of over 50% in size
HCMV antiviral – human cytomegalovirus inhibition | 410,000 compounds, 4.5% hits | HFF cells, HCMV-luciferase reporter, 72 h; active compounds read low | AID 1259415 | activity change, negative = inhibition, % at 57.5 µM; in the data active = activity change below about -60%; inconclusive = no clear call, values can overlap the other calls; inactive = above about -39%; note: % is set by controls: 0 for no effect and ±100 for the full control effect
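Inhibition of viral replication was scored as loss of reporter luminescence in HFFs infected with HCMV-luciferase (MOI 1 PFU/cell) for 72 h; compounds tested at 2 doses, normalized to buffer and Salinomycin controls.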
HCV inh – inhibitors of hepatitis C virus infection; Huh7.5.1 HCVcc-Cre infection, luciferase reporter, 44 h; Potency, µM (titrated, usually from 41.8 µM), inactives show at the top dose activity change, negative = inhibition, most hits filed as inhibitors; 340,000 compounds, 3.4% hits; active = well fitted inhibition curve with a large enough effect; inconclusive = small, poorly fitted or top-dose-only effect, or another doubt; inactive = no such curve, though single readings can be large or run the other way; note: potency is the fitted concentration of half-maximal effect; % is set by controls: 0 for no effect and ±100 for the full control effect
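A cell-based infection assay in which seeded cells (1,000 per well) receive test compound after 4 h, are inoculated with HCVcc-Cre at approximately 0.5 moi, and are incubated 44 h before luminescence detection.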
SARS PLP yeast – inhibitors of SARS-CoV papain-like protease in yeast. AID 485353. Potency, µM (titrated, usually from 32.9 µM), for inactives: at the top dose activity, positive = growth rescue, most hits filed as activators. 330,000 compounds, 0.19% hits. S. cerevisiae expressing SARS-CoV PLpro, growth rescue; calls by dose curve; note: potency is the fitted concentration of half-maximal effect; 0% is about no effect; nearly all actives have a fitted effect of over 55% in size
FMDV inh – antivirals against foot and mouth disease virus | 410,000 compounds, 1.2% hits | FMDV antiviral cell-based qHTS | Potency, µM (doses to about 57.9 µM), for the others: top-dose activity change, negative = inhibition, hits mostly inhibitors | AID 1159524; calls by dose curve; tested in HEK293T cells; note: read-out not given here; potency is the fitted concentration of half-maximal effect; % is set by controls: 0 for no effect and ±100 for the full control effect; nearly all actives have a fitted effect of over 45% in size
MARV entry inh – blocks Marburg virus binding to or entry into cells; AID 540276; 300,000 compounds, 1.8% hits; Potency, µM (doses to about 37.8 µM), inactives show at the highest dose activity change, negative = inhibition, usual class: inhibitors; Marburg virus pseudotyped entry inhibition, cell reporter; calls by dose curve; tested in HEK293 cells; note: potency is the fitted concentration of half-maximal effect; % is set by controls: 0 for no effect and ±100 for the full control effect
Active calls of the source: *; [ ] = remark or other dose. Sampled rows, rich in hits. Any-hit rate of the full collection: about 8%.

O=C(Nc1ccc(-c2nc3ncccc3o2)cc1)c1ccc([N+](=O)[O-])o1 was read as LASV entry inh 4.7%[46.1 µM], HCMV antiviral -75.6*, HCV inh 3.55µM*, SARS PLP yeast -9.4%, FMDV inh 3.9% and MARV entry inh -3.5%[46.1 µM].
For CCOC(=O)c1sc2cccc(F)c2c1S(=O)(=O)NCc1ccccc1Cl the results were LASV entry inh 16.6%[46.1 µM], HCMV antiviral 9.3 and FMDV inh 0.0%.
`COc1ccc(/C=C/C(=O)c2ccc([N+](=O)[O-])o2)cc1OC` gave HCMV antiviral -103.6*, HCV inh 5.62µM*, SARS PLP yeast 2.8% and FMDV inh 35.5µM*.
For C/C(N)=C(/C#N)C(=O)CSc1cc(Cl)ccc1Cl the results were LASV entry inh -0.7%, HCMV antiviral 5.3, HCV inh 13.8%, SARS PLP yeast 1.2%, FMDV inh -2.3% and MARV entry inh 2.3%.
N#Cc1nc(Nc2cccc(Cl)c2)c2ncn(C3CCCC3)c2n1 was read as HCMV antiviral -87.0*, SARS PLP yeast 0.9% and FMDV inh -57.1%.
`O=C(CC(Nc1ccccc1)C(=O)O)c1ccccc1` (stereo not given) gave LASV entry inh inconclusive, HCMV antiviral 44.4, HCV inh 1.6%, SARS PLP yeast 3.9%, FMDV inh 19.0% and MARV entry inh -5.9%.
`COC(=O)c1c(SCC(=O)Nc2ccccc2OC)[nH]c2ccccc2c1=O` gave LASV entry inh 16.4%[46.1 µM], HCMV antiviral 2.0 and FMDV inh -18.1%.
`OCc1cnc(SCc2cccc(F)c2)n1Cc1ccc(F)cc1` gave LASV entry inh 17.3%[46.1 µM], HCMV antiviral -71.0* and FMDV inh -10.3%.
For CCOC(=O)N1CCC(NC(=O)C2CCCN(Cc3nc(-c4ccc(CC)cc4)oc3C)C2)CC1 (stereo not given) the results were LASV entry inh inconclusive, HCMV antiviral -86.9*, HCV inh 2.51µM*, SARS PLP yeast 5.0%, FMDV inh inconclusive and MARV entry inh inconclusive.
`CCOC(=O)C1=C(CS(=O)(=O)c2c(C)cc(C)cc2C)NC(=O)NC1c1cccc(OC)c1` (stereo not given) gave LASV entry inh -25.3%[46.1 µM], HCMV antiviral inconclusive, FMDV inh -10.1% and MARV entry inh 5.2%[46.1 µM].
`CCNc1nc(SCC(=O)Nc2ccc(Cl)c(Cl)c2)nc(N(C)C)n1` gave HCMV antiviral 59.0, HCV inh inconclusive, SARS PLP yeast -7.9% and FMDV inh inconclusive.
CCCc1cc(C(=O)Nc2cccc3ccccc23)n(C)n1 was read as LASV entry inh inconclusive, HCMV antiviral inconclusive, HCV inh -13.8%, SARS PLP yeast -2.0%, FMDV inh -19.1% and MARV entry inh -39.8%[46.1 µM].
Cc1ccc(S(=O)(=O)n2cc(-c3ccccc3)c3ccccc32)cc1 was read as HCMV antiviral -70.9*, HCV inh inconclusive, SARS PLP yeast -0.3% and FMDV inh 14.0%.
For COCCn1c(-c2ccc(Br)cc2)csc1=Nc1cccnc1 the results were HCMV antiviral -36.9, HCV inh inconclusive, SARS PLP yeast -1.8%, FMDV inh 31.6µM* and MARV entry inh inconclusive.
For CC1CCc2nc(NC(=O)c3ccc(S(=O)(=O)N4CCCc5ccccc54)cc3)sc2C1 (stereo not given) the results were LASV entry inh -19.0%, HCMV antiviral -87.0*, HCV inh inconclusive, SARS PLP yeast 2.5%, FMDV inh inconclusive and MARV entry inh inconclusive.
For O=C(NCc1ccccc1)C1CCN(S(=O)(=O)c2ccc3c(c2)CCCN3C(=O)C2CCC2)CC1 the results were LASV entry inh inconclusive, HCMV antiviral -22.9 and FMDV inh -23.6%.
`CCN(c1ccc(C)cc1C)S(=O)(=O)c1nnc(NC(=O)CC(C)C)s1` gave LASV entry inh 14.0%[46.1 µM], HCMV antiviral -31.6 and FMDV inh -19.1%.
`COc1ccc(CN2CCN(Cc3ccccc3)CC2)c(OC)c1` gave LASV entry inh -19.3%[14.3 µM], HCMV antiviral 17.2, SARS PLP yeast 0.1%, FMDV inh -12.8% and MARV entry inh 18.3µM*.
NCCc1nnc(SCc2c(Cl)cccc2Cl)o1 was read as HCMV antiviral -24.6, HCV inh 7.2%, SARS PLP yeast 0.4% and FMDV inh -16.8%.
Screening CCC1C(=NO)C(CC)C(c2ccccc2)NC1c1ccccc1 (stereo not given) returned LASV entry inh inconclusive, HCMV antiviral -100.7*, HCV inh inconclusive, SARS PLP yeast -4.1%, FMDV inh inconclusive and MARV entry inh inconclusive.
Screening Cc1cc(C)nc(-n2ncc3c2CC(c2ccccc2)CC3=O)n1 (stereo not given) returned LASV entry inh inconclusive, HCMV antiviral inconclusive, HCV inh 9.4%, SARS PLP yeast inconclusive, FMDV inh -25.0% and MARV entry inh -3.6%[46.1 µM].
`O=C(Nc1cccc(C(F)(F)F)c1)c1cccnc1NCCO` gave LASV entry inh -23.9%[46.1 µM], HCMV antiviral 6.1, HCV inh 7.9%, SARS PLP yeast 2.9%, FMDV inh -14.9% and MARV entry inh 18.1%[46.1 µM].
Cc1ccc(-c2nc3ncccc3o2)cc1NC(=O)c1ccc([N+](=O)[O-])o1 was read as LASV entry inh 0.3%[46.1 µM], HCV inh 2.7%, SARS PLP yeast -1.5%, FMDV inh -19.2% and MARV entry inh 9.7%[46.1 µM].
Screening Cc1ccc(Cn2cc(C(=O)c3ccc(F)cc3)c(=O)c3cc4c(cc32)OCO4)cc1 returned LASV entry inh inconclusive, HCMV antiviral 8.0, FMDV inh -6.8% and MARV entry inh -10.3%[46.1 µM].
For COc1ccc(CN2CCC3(CCC(CNC(=O)c4ccco4)O3)CC2)c(OC)c1C (stereo not given) the results were FMDV inh -15.4%.
Screening Cc1cccc2c1-c1sc(C(=O)N3CCN(c4ccccc4)CC3)cc1CO2 returned HCMV antiviral 8.2, FMDV inh -10.9% and MARV entry inh 0.7%[46.1 µM].
Screening Cc1ccc(Cn2c(CO)cnc2SCc2cccc(F)c2)cc1 returned LASV entry inh inconclusive, HCMV antiviral -10.7 and FMDV inh -2.2%.
For COc1cc(C[C@@H]2C(=O)OC[C@H]2Cc2ccc(OC)c(OC)c2)ccc1O the results were HCMV antiviral -89.8*, HCV inh inconclusive, SARS PLP yeast 1.7% and FMDV inh 20µM*.
Screening Cc1cccc2c1-c1sc(C(=O)NCCc3ccc(Cl)cc3)cc1CO2 returned HCMV antiviral -87.1*, FMDV inh 0.0% and MARV entry inh -24.5%[46.1 µM].
Screening COc1ccc(-c2cc(C3CCN(c4cc(Cl)nc(N)n4)CC3)[nH]n2)cc1 returned LASV entry inh inconclusive, HCMV antiviral -60.2*, HCV inh inconclusive, SARS PLP yeast -12.1%, FMDV inh 22.4µM* and MARV entry inh 9.2µM*.
`COC(=O)Nc1nc2ccc(SC(C)C)cc2[nH]1` gave HCMV antiviral -81.7*, HCV inh inconclusive and FMDV inh 44.9%.
